A number with no mark means an inactive call. Records with an inconclusive call do not appear. The source made the active and inactive calls. Unless noted, calls follow the shape of the dose curve; as a rule, active = well fitted curve in either direction with a large enough effect (not every such curve was filed as active); inconclusive = small, poorly fitted or top-dose-only effect, or another doubt; inactive = flat fitted curve, though single readings scatter.

A short description of test [1]: AP1 Signaling Pathway (AID 357).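 Also: ME-180 reporter cells stimulated with EGF at its EC50 level; % is scaled to controls: 0 for no effect and ±100 for the full control effect.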 The following applies: ME-180 AP-1-bla reporter, EGF-induced, beta-lactamase ratio, 5 h; at 17.2 µM (top of the series) unless noted. Summed up: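 Modulation of EGF-driven AP-1 transcription was assessed with a beta-lactamase reporter in ME-180 cells. Compound and EC50 EGF were co-incubated 5 hours at 37 °C before 2.5-hour CCF4 loading at room temperature and dual-emission reading.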

The nature of test [2]: NFAT Signaling Pathway (AID 444).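 Also: carbachol stimulus at about its EC50 of 1 µM final; % is scaled to controls: 0 for no effect and ±100 for the full control effect.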 The following applies: Jurkat NFAT-bla M1, carbachol, beta-lactamase ratio, 5 h; at 17.2 µM (top of the series) unless noted. An outline of the steps:
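Read-out: CCF4 FRET ratio (460 nm/530 nm) after 1 h RT dye loading, used for %activity and AC50 from titration series. Cells: Jurkat NFAT-β-lactamase/M1 line, treated with compound plus 1 uM carbachol for 5 h, 37 °C.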

Test [3] in a line: Stat Signaling Pathway (AID 446).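 Also: ME-180 cervical cancer cells given 40 pM IL-6 alongside compound; SIE-controlled beta-lactamase reporter measured as 460/530 nm FRET emission ratio; % is scaled to controls: 0 for no effect and ±100 for the full control effect.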 The following applies: ME-180 (cervical carcinoma) SIE beta-lactamase reporter, IL-6 stimulated, 5 h; at 17.2 µM (top of the series) unless noted. An outline of the steps: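 Normalization used AC90 stimulation (300 pM IL-6) and AC90 inhibition (125 nM pan-JAK inhibitor at 40 pM IL-6). The underlying signal is SIE-driven beta-lactamase in ME-180 cells after 5 h IL-6 exposure with compound.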

The target in test [4] is Glucocorticoid receptor (Homo sapiens) (UniProt P04150). Kind of test: GR-GFP Redistribution (AID 450;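 active = compounds whose dose series gives a full or clear partial fitted curve of increased nuclear translocation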; also: potency is read from the fitted curve at half-maximal effect).
Chain of Glucocorticoid receptor (Homo sapiens) (P04150 whole entry, looked up): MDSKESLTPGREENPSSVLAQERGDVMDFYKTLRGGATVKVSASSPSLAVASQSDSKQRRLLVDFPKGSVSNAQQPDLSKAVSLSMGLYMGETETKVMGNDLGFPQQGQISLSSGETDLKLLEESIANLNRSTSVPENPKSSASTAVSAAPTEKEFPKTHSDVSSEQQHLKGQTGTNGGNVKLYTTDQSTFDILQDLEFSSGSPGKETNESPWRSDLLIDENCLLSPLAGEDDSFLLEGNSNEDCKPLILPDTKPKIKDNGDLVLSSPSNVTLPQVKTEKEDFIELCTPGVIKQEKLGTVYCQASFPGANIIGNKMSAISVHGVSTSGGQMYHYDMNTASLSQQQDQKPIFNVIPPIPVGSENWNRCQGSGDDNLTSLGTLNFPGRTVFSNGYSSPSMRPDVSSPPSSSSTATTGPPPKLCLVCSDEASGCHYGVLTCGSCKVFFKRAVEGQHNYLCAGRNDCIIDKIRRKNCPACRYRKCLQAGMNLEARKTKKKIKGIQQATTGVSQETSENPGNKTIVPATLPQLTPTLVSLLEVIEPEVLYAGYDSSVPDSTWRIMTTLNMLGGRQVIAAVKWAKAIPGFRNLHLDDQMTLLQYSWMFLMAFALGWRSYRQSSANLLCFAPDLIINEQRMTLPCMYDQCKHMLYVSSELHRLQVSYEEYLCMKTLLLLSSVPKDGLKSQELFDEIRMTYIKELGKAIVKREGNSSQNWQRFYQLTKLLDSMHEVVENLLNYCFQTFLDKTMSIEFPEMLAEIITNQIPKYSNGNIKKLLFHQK

Turning to `CCCCC1CC1C(=O)Nc1ccc(OC)c(OC)c1` (stereo not given), the activity change, negative = inhibition in test [1] was -2.76%; in test [2] it was 3.38%. In addition, the activity, negative = inhibition in test [3] was 6.67%. The Potency in test [4] was greater than 20.6 µM.

Consider `Cc1cc(C)cc(-n2c3nc4ccccc4nc3c3c(=O)n(Cc4ccco4)cnc32)c1`, for which the results for the activity change, negative = inhibition in test [1] and in test [2] were 8.24% and -18.2%, respectively. The activity, negative = inhibition in test [3] was -16.9%. Moreover, the Potency in test [4] is greater than 20.6 µM.

For the molecule `CC1(C)Cc2[nH]c(=O)c(C#N)cc2CS1`, the results for the activity change, negative = inhibition in test [1] and in test [2] were 19.5% and -1.45%, respectively. Moreover, the activity, negative = inhibition in test [3] was 10.8%. The Potency in test [4] is greater than 20.6 µM.

Regarding `N#CCCN(CCC#N)c1nnc(-c2ccccc2)s1`, the results for the activity change, negative = inhibition in test [1] and in test [2] were 8.96% and -5.89%, respectively. Also, the activity, negative = inhibition in test [3] is 1.66%. Further, the Potency in test [4] was greater than 20.6 µM.

For the molecule `Cn1ncc2nc[nH]c(=O)c21`, the activity change, negative = inhibition is 0.993% in test [1] and -1.7% in test [2]. Also, the activity, negative = inhibition in test [3] was 7.35%. Besides, the Potency in test [4] is greater than 20.6 µM.

Consider `CCOC(=O)CSc1nc2sc3c(c2c(=O)[nH]1)CC(C)(C)OC3`, for which the activity change, negative = inhibition in test [1] is 6.27%; in test [2], 6.58%. For the same molecule, in test [3], the activity, negative = inhibition is 4.32%. In test [4], the Potency is greater than 20.6 µM.

Consider `CCc1nc2n[nH]c(N)c2c2c1CCCC2`, for which the activity change, negative = inhibition is -12.2% in test [1] and 1.69% in test [2]. Further, the activity, negative = inhibition in test [3] was -2.34%. Also, the Potency in test [4] was greater than 20.6 µM.

`COc1ccc(OC(=O)c2cc3ccccc3o2)cc1`: the activity change, negative = inhibition in test [1] is 1.41%; in test [2], -19.7%. Besides, the activity, negative = inhibition in test [3] is 10.1%. Further, in test [4], the Potency was greater than 20.6 µM.

Turning to `CCOC(=O)c1[nH]c2ccc(C)cc2c1N=CN(CC)CC`, the activity change, negative = inhibition is 7.82% in test [1] and -21.2% in test [2]. The activity, negative = inhibition in test [3] was 10.4%. Further, the Potency in test [4] is greater than 20.6 µM.

As for `Cc1ccc2[nH]c3c(c2c1)CN(C(=O)CN1CCN(c2ccccn2)CC1)CC3`, the activity change, negative = inhibition in test [1] was -13.5%; in test [2] it was 22.4%. Besides, the activity, negative = inhibition in test [3] is -12.2%. Besides, the Potency in test [4] is greater than 20.6 µM.

As to `COC(=O)c1ccc(C2/C(=C(\O)c3cccc(OC)c3)C(=O)C(=O)N2CCCN(C)C)cc1` (stereo not given), the results for the activity change, negative = inhibition in test [1] and in test [2] were 2.5% and 3.34%, respectively. In addition, in test [3], the activity, negative = inhibition was 5.36%. Also, the Potency in test [4] was greater than 20.6 µM.

Regarding `Brc1ccc2c(c1)CNc1c(ncnc1N1CCOCC1)O2`, the activity change, negative = inhibition in test [1] is -1.29%; in test [2] it was -6.94%. Further, the activity, negative = inhibition in test [3] was -3.65%. For the same molecule, the Potency in test [4] is greater than 20.6 µM.

In the case of `CCOC(=O)C1=C(C)NC(=O)C1CC(=O)Nc1ccccc1` (stereo not given), the activity change, negative = inhibition in test [1] was -1.66%; in test [2] it was 25.9%. In addition, the activity, negative = inhibition in test [3] is 3.03%. Moreover, in test [4], the Potency was greater than 20.6 µM.

As for `CCCCOc1ccc(CN(C)c2ncnc(N)n2)cc1`, the activity change, negative = inhibition in test [1] is -9.35%; in test [2], -11.6%. Also, the activity, negative = inhibition in test [3] was 8.02%. Besides, the Potency in test [4] was greater than 20.6 µM.

With `CCCCCOc1ccccc1C(=O)NCCCC(=O)O`, the activity change, negative = inhibition in test [1] was 2.16%; in test [2] it was -1.98%. Also, the activity, negative = inhibition in test [3] was 1.72%. In addition, the Potency in test [4] is greater than 20.6 µM.

On to `Fc1ccc(C2C3=C(Nc4ncnn42)c2ccccc2OC3c2ccncc2)cc1` (stereo not given), for which the activity change, negative = inhibition was -29% in test [1] and -17% in test [2]. The activity, negative = inhibition in test [3] is -12.3%. In addition, in test [4], the Potency was greater than 20.6 µM.

Take `Cc1ccc(C2/C(=C(/O)c3cnn(-c4ccccc4)c3C)C(=O)C(=O)N2CCN2CCOCC2)o1` (stereo not given): the activity change, negative = inhibition in test [1] was -8.72%; in test [2], 16.8%. Besides, the activity, negative = inhibition in test [3] is -14.9%. In addition, the Potency in test [4] was greater than 20.6 µM.

Consider `CCN(CC)CCn1c(O)c(N=O)c2ccccc21`, for which the values for the activity change, negative = inhibition in test [1] and in test [2] were 90.5% [activator] (active) and -17.1%, respectively. Besides, the activity, negative = inhibition in test [3] is 14.5%. Also, the Potency in test [4] is greater than 20.6 µM.

In the case of `CC(=O)Nc1ccc(Oc2ccc3nc(C)[nH]c3c2)cc1`, the activity change, negative = inhibition in test [1] is -4.84%; in test [2], 0.827%. In addition, in test [3], the activity, negative = inhibition is -5.58%. The Potency in test [4] was greater than 20.6 µM.

With `COc1ccc(/C(O)=C2\C(=O)C(=O)N(CCN3CCOCC3)C2c2ccccc2OC)cc1` (stereo not given), the activity change, negative = inhibition in test [1] is -4.72%; in test [2], 15.6%. Also, the activity, negative = inhibition in test [3] is -2.59%. In addition, the Potency in test [4] was greater than 20.6 µM.

Take `O=C(Nc1ncccc1Cl)c1cccc(F)c1`: the activity change, negative = inhibition was 2.04% in test [1] and 4.8% in test [2]. The activity, negative = inhibition in test [3] was 8.27%. The Potency in test [4] was greater than 20.6 µM.

For the molecule `COc1cc(C(=O)Nc2nccs2)cc(OC)c1OC`, the activity change, negative = inhibition in test [1] was 12.8%; in test [2], -2.54%. Further, the activity, negative = inhibition in test [3] was -9.15%. In test [4], the Potency was greater than 20.6 µM.

Take `OC(CNCCCN1CCCCC1)COc1ccccc1` (stereo not given): the activity change, negative = inhibition in test [1] is -10.5%; in test [2] it was -28.5%. The activity, negative = inhibition in test [3] was 9.93%. Moreover, the Potency in test [4] is greater than 20.6 µM.

Turning to `Cc1ccc(N2C(=O)[C@@H]3[C@H](C2=O)C2CCCN2[C@@H]3C(=O)c2ccccc2)cc1` (stereo not given in full), the activity change, negative = inhibition is -15.8% in test [1] and 9.36% in test [2]. Moreover, the activity, negative = inhibition in test [3] was -3.84%. Moreover, the Potency in test [4] was greater than 20.6 µM.

Take `CC1(C)CC(=O)C(C=N)=C(O)C1`: the values for the activity change, negative = inhibition in test [1] and in test [2] were -5.44% and 1.7%, respectively. The activity, negative = inhibition in test [3] is 2.78%. Besides, in test [4], the Potency is greater than 20.6 µM.

The values above are taken from PubChem BioAssay (NCATS).
